In article PMC5540273 (PLoS ONE, 2017):
Like-named read-outs stand apart in the source and are kept apart here.

Experiments:
Details in all cases: n = 1
PHKG1 = system: PHKG1
PHKG2 = system: PHKG2
PIK3C2B = system: PIK3C2B
PIK3C2G = system: PIK3C2G
PIK3CA = system: PIK3CA
PIK3CB = system: PIK3CB
PIK3CD = system: PIK3CD
PIK3CG = system: PIK3CG
PIK4CB = system: T1, PIK4CB
T1 construct: gene PI4KB

PIKFYVE = system: PIKFYVE
[1] = concentration: 1 μM, replicates: in singlicate
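Note: KINOMEscan kinase panel screen.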

SMILES | %Inh (PHKG1; [1]) [%] | %Inh (PHKG2; [1]) [%] | %Inh (PIK3C2B; [1]) [%] | %Inh (PIK3C2G; [1]) [%] | %Inh (PIK3CA; [1]) [%] | %Inh (PIK3CB; [1]) [%] | %Inh (PIK3CD; [1]) [%] | %Inh (PIK3CG; [1]) [%] | %Inh (PIK4CB; [1]) [%] | %Inh (PIKFYVE; [1]) [%] | %Inh (PHKG1; 1 µM) [%] | %Inh (PHKG2; 1 µM) [%] | %Inh (PIK3C2B; 1 µM) [%] | %Inh (PIK3C2G; 1 µM) [%] | %Inh (PIK3CA; 1 µM) [%] | %Inh (PIK3CB; 1 µM) [%] | %Inh (PIK3CD; 1 µM) [%] | %Inh (PIK3CG; 1 µM) [%] | %Inh (PIK4CB; 1 µM) [%] | %Inh (PIKFYVE; 1 µM) [%]
Cc1ccccc1-n1cnc2c(N)ncnc21 [SKF-97510] | 0 | 10 | 0 | 10 | 0 | 0 | 0 | 0 | 0 | 0 |  |  |  |  |  |  |  |  |  | 
O=S(=O)(c1ccc(-c2ccnc3[nH]ccc23)cc1)N1CCCC1 [GSK846226] | 0 | 10 | 3 | 0 | 8 | 0 | 0 | 14 | 23 | 0 |  |  |  |  |  |  |  |  |  | 
COc1ccc(Nc2nccc(-c3cccc(NC(=O)c4cc5cc(F)ccc5[nH]4)c3)n2)cc1 [GSK1229782] | 19 | 0 | 0 | 0 | 0 | 0 | 0 | 2 | 0 | 6 |  |  |  |  |  |  |  |  |  | 
CCn1c(-c2cccnc2O)nc2cnccc21 [SB-736715] | 0 | 3 | 0 | 0 | 0 | 0 | 0 | 1 | 24 | 22 |  |  |  |  |  |  |  |  |  | 
NC(=O)c1nnc2ccccc2c1N | 0 | 10 | 40 | 14 | 40 | 0 | 39 | 44 | 1 | 4 |  |  |  |  |  |  |  |  |  | 
COc1ccc(C2=C(Nc3cccc(C(=O)O)c3)C(=O)NC2=O)cc1 [SB-390765] | 0 | 0 | 23 | 21 | 0 | 40 | 16 | 27 | 22 | 0 |  |  |  |  |  |  |  |  |  | 
Cc1cccc(-c2nc(Nc3cccc(C(N)=O)c3)c3ccccc3n2)n1 [GW876019] | 0 | 8 | 0 | 44 | 0 | 0 | 48 | 0 | 0 | 16 |  |  |  |  |  |  |  |  |  | 
COc1ccc2nc(-c3cccc(C)n3)nc(Nc3ccncc3)c2c1 [GSK204919] | 0 | 0 | 3 | 0 | 0 | 0 | 0 | 0 | 5 | 81 |  |  |  |  |  |  |  |  |  | 
Cc1ccc(NC(=O)Nc2cccc(C(F)(F)F)c2)cc1 [GSK955403] |  |  |  |  |  |  |  |  |  |  | 12 | 15 | 1 | 36 | 5 | 0 | 0 | 9 | 0 | 0
COC(=O)c1c(-c2ccccc2)c2cc(OC)ccc2c(=O)n1Cc1ccccc1 | 7 | 31 | 0 | 0 | 3 | 14 | 5 | 0 | 0 | 13 |  |  |  |  |  |  |  |  |  | 
COc1cc(Nc2nccc(N3CCC(NC(=O)Nc4cc(C)ccc4C)C3)n2)cc(OC)c1OC (centres unmarked) [GSK1379762] | 3 | 0 | 0 | 0 | 0 | 0 | 39 | 0 | 15 | 0 |  |  |  |  |  |  |  |  |  | 
Fc1cccc(COc2nnc(-c3ccc4c(c3)CCO4)o2)c1 | 0 | 0 | 0 | 0 | 0 | 14 | 17 | 7 | 0 | 24 |  |  |  |  |  |  |  |  |  | 
O=C(Nc1ccccc1)Nc1cccc(Oc2ccc3nccn3n2)c1 | 0 | 9 | 0 | 0 | 0 | 0 | 14 | 6 | 0 | 0 |  |  |  |  |  |  |  |  |  | 
CCn1c(-c2ccccn2)nc2cnccc21 [SB-736398] | 0 | 0 | 0 | 0 | 0 | 18 | 5 | 0 | 0 | 32 |  |  |  |  |  |  |  |  |  | 
Cn1cncc1-c1ccc2ncnc(Nc3ccc(OCc4ccccc4)cc3)c2c1 [GW320571] | 5 | 1 | 61 | 57 | 0 | 0 | 7 | 6 | 0 | 0 |  |  |  |  |  |  |  |  |  | 
Cl.NC(=O)c1cccc(Nc2nccc(Nc3ccc(Oc4cccc(Cl)c4)c(Cl)c3)n2)c1 [GW659008] | 4 | 0 | 0 | 0 | 0 | 0 | 0 | 0 | 82 | 0 |  |  |  |  |  |  |  |  |  | 
O=c1cc(N2CCOCC2)nc2n(Cc3cccc(Cl)c3Cl)ccn12 [GSK2286295] | 0 | 19 | 22 | 0 | 20 | 98.7 | 89 | 50 | 0 | 0 |  |  |  |  |  |  |  |  |  | 
